Experimental data reported in PubChem BioAssay.

Assay: basal RPMI8226 viability, no added stimulus, profiling panel, cell-based, calcein-AM fluorescence, 48 h, PK04 Diversity Set (AID 1166);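 note: cells grown under basal conditions without added stimulus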
Conditions: RPMI8226 myeloma viability, higher = more signal
Note: test concentration not given here.

Question: With `O=C1O[C@@H](c2ccccc2)[C@@H](c2ccccc2)N2[C@@H](c3ccc(OCCO)cc3)[C@]3(C(=O)Nc4ccc(C#CC5(O)CCCCCC5)cc43)[C@@H](C(=O)Nc3nc4ccccc4s3)[C@H]12` as the molecule, how does the z-score read?
Answer: -1.79

Question: With `COCCCN1C(=O)[C@@]2(c3ccc([N+](=O)[O-])cc3)CC(=O)N(CC34CC5CC(CC(C5)C3)C4)[C@@H]2c2ccc(CO)cc21` as the molecule, how does the z-score read?
Answer: 1.12

Question: For `O=C1C2C=CC(C(O)c3cccs3)N(Nc3ccc([N+](=O)[O-])cc3)C2C(=O)N1c1ccccc1` (stereo unspecified), which z-score is on record?
Answer: -0.85

Question: Which z-score does the source give for `C=C1C(=O)C=C2CN(C(=O)c3ccccc3)[C@@](Cc3ccc(OC)cc3)(C(=O)OC)[C@@H]12` here?
Answer: -4.68

Question: Which z-score does the source give for `CCOC(=O)C[C@H]1[C@H](OC(=O)c2cc3ccccc3oc2=O)[C@@H](NC(=O)CC(C)C)c2cc(OCCCO)ccc2N1C(=O)Cc1ccc(OC)cc1` here?
Answer: 0.28

Question: For `CCOC(=O)C1=CC[C@@H](c2ccccc2)N(S(=O)(=O)c2ccc(C)cc2)[C@H]1c1ccccc1I`, which z-score is on record?
Answer: -0.965

Assay: basal HepG2 mitochondrial membrane potential changes, profiling panel, cell-based, JC-1 fluorescence, 24 h, 100 nL compound (AID 1167)
Conditions: higher = more signal

Question: With `COCCOC(=O)N1C(=O)[C@@]2(c3ccccc31)[C@H](C(=O)N1CCN(c3ncccn3)CC1)[C@H]1C(=O)O[C@H](c3ccccc3)[C@H](c3ccccc3)N1[C@@H]2c1ccccc1OCCO` as the molecule, how does the z-score read?
Answer: -0.195

Question: With `Cc1ccc(C(C)CC(O)C2C=CC3C(=O)N(C)C(=O)C3N2Nc2ccccc2)o1` (stereo unspecified) as the molecule, how does the z-score read?
Answer: -1.35

Question: Which z-score does the source give for `CC1CC/C=C\[C@H]2OC34C=CCN(CCN5CCOCC5)C(=O)[C@H]3N(CCCO)C(=O)[C@@H]4C2C(=O)O1` (stereo partly specified) here?
Answer: -0.734

Question: For `CCCNC(=O)[C@@]1(c2ccc([N+](=O)[O-])cc2)CC(=O)N(C(C)C)[C@@H]1c1ccc(CO)cc1`, which z-score is on record?
Answer: -0.534

Question: With `C=C(COC)/C(=C/C[C@H](OC(C)=O)c1ccccc1OCCO)c1cc(C(=O)OC)ccc1OC` as the molecule, how does the z-score read?
Answer: 0.532

Question: With `CC(C)C(=C=CC[C@H](O)c1ccccc1OCCO)C[C@H](O)COCc1ccccc1` as the molecule, how does the z-score read?
Answer: -0.0954

Question: For `CCCC[C@H]1OB(O)C[C@H]2C1=C(COc1ccccc1)C[C@H]1C(=O)C=CC(=O)[C@H]12`, which z-score is on record?
Answer: -1.59

Question: For `Cc1ccc(N2C(=O)c3ccccc3[C@](C)(C(=O)NCCCN(C)C)[C@@H]2c2ccc(CO)cc2)nc1`, which z-score is on record?
Answer: -0.53

Question: Which z-score does the source give for `CCCCC(O)C1C=CC2C(=O)N(c3ccccc3)C(=O)C2N1Nc1ccc([N+](=O)[O-])cc1` (stereo unspecified) here?
Answer: -0.573

Question: For `C=CCC(OC(C)=O)[C@@H]1[C@@H](N(Cc2ccc(-c3cccc(C(F)(F)F)c3)o2)C(=O)c2ccc(-c3ccccc3)cc2)c2cc(OCCCO)ccc2N1C(=O)c1ccc2ccccc2c1` (stereo partly specified), which z-score is on record?
Answer: 2.76

Question: With `C=C(CCCC)/C(=C/C[C@H](OC(C)=O)c1cccc(OCCO)c1)c1cnc2ccccc2c1` as the molecule, how does the z-score read?
Answer: 1.86

Question: For `OCCCC1=CC(c2ccc(CN3CCCC3)cc2)N(Cc2cccc(OC(F)(F)F)c2)CC1` (stereo unspecified), which z-score is on record?
Answer: -0.125

Question: For `C=C(COC)C(=O)CC[C@H](OC(=O)c1cccnc1)c1ccc(OCCO)cc1`, which z-score is on record?
Answer: -1.02

Question: Which z-score does the source give for `COc1ccc(C(O)C2C=CC3C(=O)N(c4ccccc4)C(=O)C3N2Nc2ccc(C#N)cc2)cc1OCc1ccccc1` (stereo unspecified) here?
Answer: -0.974

Question: For `C=CCNC(=O)[C@H]1[C@@H]2C(=O)O[C@@H](c3ccccc3)[C@@H](c3ccccc3)N2[C@@H](c2ccc(OCCO)cc2)[C@]12C(=O)Nc1ccc(C#CC3(O)CCCCCC3)cc12`, which z-score is on record?
Answer: -1.57

Question: With `CC[C@@H]1C=C(C(=O)O)[C@H](c2ccc(OC)cc2)N1S(=O)(=O)c1ccc(C)cc1` as the molecule, how does the z-score read?
Answer: -0.955

Question: With `O=C1C2C=CC(C(O)C3CCCCC3)N(n3cnnc3)C2C(=O)N1Cc1ccccc1` (stereo unspecified) as the molecule, how does the z-score read?
Answer: -0.37

Question: Which z-score does the source give for `[N-]=[N+]=NCc1ccccc1[C@@H]1OC(c2ccc(OCCCO)cc2)=N[C@]1(Cc1ccccc1N=[N+]=[N-])C(=O)O` here?
Answer: -1.44

Question: Which z-score does the source give for `COC(=O)c1cccc([C@H]2OC(=CC(=O)OC(C)C)C[C@@H](c3cccc(C(=O)OC)c3)O2)c1` here?
Answer: -0.571

Question: With `CN(C)CCCNC(=O)[C@@]1(Cc2ccccc2I)c2ccccc2C(=O)N(C2CCCCC2)[C@H]1c1ccc(CO)cc1` as the molecule, how does the z-score read?
Answer: -2.13

Question: Which z-score does the source give for `O=C1NC(=O)C2C1C=CC(C(O)c1ccc(B(O)O)cc1)N2Nc1ccc(Cl)cc1Cl` (stereo unspecified) here?
Answer: -1.75

Question: Which z-score does the source give for `COC(=O)[C@@]1(Cc2ccccc2)[C@H]2c3cc(C(=O)N(C)C)n(CCO)c3C[C@H]2CN1C(=O)c1ccccc1` here?
Answer: -0.92

Question: For `C=C(CCCC)C(=O)CC[C@H](OC(=O)c1ccccc1-c1ccccc1C(=O)O)c1ccc(OCCO)cc1`, which z-score is on record?
Answer: 0.236

Question: With `O=C1OCCC=C[C@H]2OC34C=CCN(c5ccc6ccccc6c5)C(=O)[C@H]3N(CCO)C(=O)[C@@H]4C12` (stereo partly specified) as the molecule, how does the z-score read?
Answer: -0.409

Question: Which z-score does the source give for `COc1cc(CO)cc(I)c1O[C@H]1C=C(C(=O)NCCO)C[C@@H]2O[C@H]12` here?
Answer: -0.873
